Measurements: PubChem BioAssay (Tox21)
Values joined by “and” are separate entries in the source; they are usually repeats but may differ in a detail not shown here. Equal entries are not always repeated. Results filed as inconclusive are left out. Some compounds were tested as several samples or in several runs, with calls that do not always agree. Active and inactive are the calls of the source. Unless noted, the call rests on the fitted dose curve; in most records, active means well fitted curve in the direction sought with a large enough effect in the repeat runs; inconclusive means weak or mixed curves; inactive means no such curve, though single readings can be large; an effect the other way counts as inactive or inconclusive.

Legend:
[1] = qHTS assay to identify small molecule antagonists of the androgen receptor (AR) signaling pathway using the MDA cell line in the presence of 0.5 nM R1881 - cell viability counter screen (AID 1259242); further: nearly all actives have a fitted effect of over 45% in size
Method in brief: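 R1881 at 0.5 nM final stimulated MDA-kb2 cells during 16 hr compound treatment at 37C. Cytotoxicity read: CellTiter-Fluor fluorescence after 30 min.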

[2] = qHTS assay to identify small molecule HDAC inhibitors (AID 1259364);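 further: wild-type HCT-116 cells with endogenous class I/II HDAC activity; top concentration of the series differs between compounds; nearly all actives have a fitted effect of over 45% in size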
Method in brief: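 Relative class I and II HDAC activity is taken from the luminogenic signal in HCT-116 cells, with compound exposure 2 hr and reagent development 30 min at room temperature.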

[3] = qHTS assay to identify small molecule HDAC inhibitors - cell viability counter screen (AID 1259365); further: series mostly up to about 92 µM; nearly all actives have a fitted effect of over 50% in size
Method in brief: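 Counter screen in wild-type HCT-116 cells: compounds dissolved in DMSO are pin-transferred onto overnight-plated cells and left 2hr at 37C. ATP-based CellTiter-Glo luminescence then measures viable cells.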

[4] = qHTS assay to identify small molecule agonists of the sonic hedgehog signaling (Shh) pathway - cell viability counter screen (AID 1259366); further: nearly all actives have a fitted effect of over 50% in size; further: potency means the concentration at half of the fitted maximal effect
Method in brief: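 Cells are plated at 2,000 per well and left 4hr at 37C, 5% CO2 before compound addition. After 23hr of treatment, CellTiter-Fluor reagent is added for 1hr at 37C and fluorescence is measured.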

[5] = qHTS assay to identify small molecule antagonists of the sonic hedgehog signaling (Shh) pathway - cell viability counter screen (AID 1259367); further: nearly all actives have a fitted effect of over 55% in size; further: potency means the concentration at half of the fitted maximal effect
Method in brief: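 NIH/3T3-derived Gli1-Luc reporter cells (2,000 per well) rested 4 hr at 37 C, then received DMSO compounds plus conditioned medium. After 23 hr of treatment, CellTiter-Fluor was added for 1 hr at 37C and fluorescence read.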

[6] = qHTS assay to identify small molecule agonists of the sonic hedgehog signaling (Shh) pathway (AID 1259368; calls by dose curve;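 further: NIH/3T3-derived 3T3Gli1-Luc cells carrying a stable Gli1-driven firefly luciferase reporter; series mostly up to about 92 µM; nearly all actives have a fitted effect of over 15% in size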)
Method in brief: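 Mouse fibroblast (NIH/3T3) reporter cells with stably integrated Gli1-Luc were treated 24 hr with compound; firefly luciferase luminescence served as the read-out.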

[7] = qHTS assay to identify small molecule antagonists of the sonic hedgehog signaling (Shh) pathway (AID 1259369; calls by dose curve; further: nearly all actives have a fitted effect of over 45% in size; further: potency means the concentration at half of the fitted maximal effect)
Method in brief: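 Conditioned medium drives Shh signalling in 3T3Gli1-Luc cells; compounds in DMSO co-applied, 24hr at 37 C, then luciferase luminescence.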

[8] = target: Estrogen receptor (Homo sapiens) (UniProt P03372); experiment: qHTS assay to identify small molecule antagonists of the estrogen receptor alpha (ER-alpha) signaling pathway using the BG1 cell line in the presence of 0.1 nM 17-beta-estradiol (AID 1259244); further: nearly all actives have a fitted effect of over 50% in size
Estrogen receptor (Homo sapiens), sequence (P03372 whole entry, looked up): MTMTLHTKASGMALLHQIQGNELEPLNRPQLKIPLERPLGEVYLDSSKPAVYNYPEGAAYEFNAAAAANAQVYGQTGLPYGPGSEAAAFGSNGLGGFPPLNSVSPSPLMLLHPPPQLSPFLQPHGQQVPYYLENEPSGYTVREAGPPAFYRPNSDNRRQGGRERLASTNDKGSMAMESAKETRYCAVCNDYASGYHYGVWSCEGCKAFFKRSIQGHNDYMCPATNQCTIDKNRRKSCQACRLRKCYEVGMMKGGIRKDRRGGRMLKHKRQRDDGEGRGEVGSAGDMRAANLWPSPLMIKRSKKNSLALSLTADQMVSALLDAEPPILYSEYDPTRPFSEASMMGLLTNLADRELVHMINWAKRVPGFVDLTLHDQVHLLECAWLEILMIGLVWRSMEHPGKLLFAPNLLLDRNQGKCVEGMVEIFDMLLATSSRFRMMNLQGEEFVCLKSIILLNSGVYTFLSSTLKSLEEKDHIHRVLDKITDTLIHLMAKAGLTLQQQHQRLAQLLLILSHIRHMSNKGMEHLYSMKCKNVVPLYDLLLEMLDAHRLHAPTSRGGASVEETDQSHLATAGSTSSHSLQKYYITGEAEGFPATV
Method in brief: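 VM7Luc4E2; 4xERE-luciferase; 0.1 nM E2 final; 22 h co-incubation, 37C; ONE-Glo luminescence after 30 min at room temperature.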

[9] = qHTS assay to identify small molecule phospholipidosis (PLD) inducers (AID 1259344; active means well fitted curve in the direction sought with a large enough effect; an effect the other way counts as inactive or inconclusive)
Method in brief: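 HepG2 cells on collagen I, attached 4 h at 37 C, were co-treated with compound and LipidTOX Red dye for 24 h at 37 C, then fixed with paraformaldehyde plus Hoechst 33342 and imaged by high-content microscopy for phospholipid accumulation.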
On the % scale 0 is the no-effect control and ±100 the full control effect.

CCCN(CCOc1c(Cl)cc(Cl)cc1Cl)C(=O)n1ccnc1
active: Potency [7] 6.24 µM
inactive: Potency [1] | Potency [2] | Potency [3] | Potency [4] | Potency [5] | Potency [6]

CCCC[P+](CC)(CCCC)CCCC (tested in a mixture with another compound)
inactive: Potency [1] | Potency [2] | Potency [3] | Potency [5] | Potency [6] | Potency [7]

O=C(O)c1cc(Cl)ccc1Cl
inactive: Potency [1] | Potency [3] | Potency [4] | Potency [5] | Potency [6] | Potency [7]

Clc1ccc(Cl)c(Cl)c1
inactive: Potency [1] | Potency [4] | Potency [5] | Potency [6] | Potency [7]

O=C(CCl)CCl
inactive: Potency [8] | Potency [2] | Potency [3] | Potency [5] | Potency [6]
active: Potency [7] 19.3 µM

CC(C)[C@@H](C(=O)O[C@@H](C#N)c1cccc(Oc2ccccc2)c1)c1ccc(Cl)cc1
inactive: Potency [1] | Potency [2] | Potency [3] | Potency [4] | Potency [5] | Potency [6]

Cc1ncc(C[n+]2csc(CCO)c2C)c(N)n1
inactive: Potency [1] | Potency [2] | Potency [3] | Potency [4] | Potency [5] | Potency [6] | Potency [7]

CC(C)(C)OOC(C)(C)CCC(C)(C)OOC(C)(C)C
inactive: Potency [1] | Potency [2] | Potency [4] | Potency [5] | Potency [6] | Potency [7]

OC[P+](CO)(CO)CO
31 µM (active) and inactive: Potency [7]
inactive: Potency [1] | Potency [2] | Potency [3] | Potency [4] | Potency [5] | Potency [6]

C=CCc1ccc(OC(=O)Cc2ccccc2)c(OC)c1
inactive: Potency [1] | Potency [2] | Potency [3] | Potency [4] | Potency [5] | Potency [6] | Potency [7]

O=[N+]([O-])/C=C/c1ccccc1
inactive: Potency [2] | Potency [5] | Potency [6]
active: Potency [4] 5.54 µM and 10.9 µM

CCCCCCCCCCCCN=C(N)N
inactive: viability change, negative = cytotoxic [1] -1.29% [at 3.26 µM] | activity change, negative = inhibition [2] 5.66% [at 3.27 µM] | activity change, negative = cytotoxicity [3] -3.51% [at 3.27 µM] | viability change, negative = cytotoxic [5] 1.35% [at 3.27 µM] | activity change [6] 0.488% [at 3.27 µM, stronger effect = higher value]
active: Potency [7] 0.671 µM

Cc1ccccc1
inactive: Potency [1] | Potency [2] | Potency [3] | Potency [4] | Potency [5] | Potency [6] | Potency [7]

C=CCSSCC=C
inactive: Potency [1] | Potency [2] | Potency [3] | Potency [4] | Potency [5] | Potency [6] | Potency [7]

O=C(N/N=C/c1ccc([N+](=O)[O-])o1)c1cc([N+](=O)[O-])cc([N+](=O)[O-])c1O
active: Potency [4] 10.6 µM | Potency [5] 10.6 µM | Potency [7] 10.6 µM
inactive: outcome [9] | Potency [2] | Potency [3] | Potency [6]

C[Si](Cn1cncn1)(c1ccc(F)cc1)c1ccc(F)cc1
active: Potency [7] 8.92 µM
inactive: Potency [1] | Potency [2] | Potency [3] | Potency [5] | Potency [6]

OCCCl
inactive: Potency [1] | Potency [2] | Potency [3] | Potency [4] | Potency [5] | Potency [6] | Potency [7]

O=C(O)C(Cl)(Cl)Br
inactive: Potency [1] | Potency [2] | Potency [3] | Potency [4] | Potency [5] | Potency [6] | Potency [7]

N#CC1(N=NC2(C#N)CCCCC2)CCCCC1
active: Potency [7] 21.7 µM
inactive: Potency [1] | Potency [2] | Potency [3] | Potency [4] | Potency [5] | Potency [6]

CC(Oc1cccc(Cl)c1)C(=O)O (stereo not drawn)
inactive: Potency [1] | Potency [3] | Potency [4] | Potency [5] | Potency [6]

O=S(=O)(c1ccccc1)c1ccccc1
inactive: Potency [1] | Potency [2] | Potency [4] | Potency [5] | Potency [6] | Potency [7]

c1ccc2c(c1)-c1cccc3cccc-2c13
inactive: Potency [1] | Potency [3] | Potency [4] | Potency [5] | Potency [6] | Potency [7]
